Rows were chosen to be rich in hits. Some 2.3% of all compounds tested hit in one or more screens of this group.
DENV2 CPE rescue = inhibitors of DENV2 cytopathic effect | DENV2-infected cells, cytopathic effect rescue, plate reader | AID 651640 | hit rate 1.7% among 350,000 | CPE inhibition, % at 9.99 µM; in the data active = CPE inhibition above about 20%, passing the limit was not always enough; tested in BHK-21 cells;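 note: 0% = median of neutral control wells and 100% = median of positive control wells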
ERp5 inh = blocks human ERp5 reductase activity on insulin | hit rate 0.05% among 350,000 | ERp5 insulin aggregation, absorbance 650 nm, 90 min | inhibition, % at 9.99 µM | Q15084;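 active = mean replicate inhibition above about 25%, with every replicate also reaching it, limit read from the data, passing the limit was not always enough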
SIRT5 inh = blocks human SIRT5 desuccinylation of peptide; Q9NXA8; hit rate 1.1% among 330,000; Purified SirT5, succinyl-peptide AMC, trypsin-coupled fluorescence; inhibition, % at 15 µM; in the data active = inhibition above about 15%
Target sequence (Q9NXA8 whole entry, looked up): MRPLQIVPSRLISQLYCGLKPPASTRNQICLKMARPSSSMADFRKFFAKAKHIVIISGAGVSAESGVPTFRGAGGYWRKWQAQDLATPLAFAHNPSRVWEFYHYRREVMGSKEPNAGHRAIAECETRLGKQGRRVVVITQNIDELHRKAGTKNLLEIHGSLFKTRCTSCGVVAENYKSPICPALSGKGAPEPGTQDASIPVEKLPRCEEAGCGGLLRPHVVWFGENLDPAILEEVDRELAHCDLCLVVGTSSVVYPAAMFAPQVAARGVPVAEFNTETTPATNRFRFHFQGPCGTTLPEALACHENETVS
Rtt109 Vps75 = blocks Candida albicans Rtt109/Vps75 acetyltransferase activity | purified Rtt109/Vps75, ThioGlo CoA-SH fluorescence, 4 h | inhibition, % at 34.9 µM | hit rate 0.16% among 330,000 | AID 540336;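 active = inhibition of at least 50% in every replicate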
PDI inh = PDI (human) enzyme inhibition; hit rate 0.052% among 350,000; P07237; inhibition, % at 10 µM; PDI insulin aggregation turbidity, A650, 90 min; AID 588391;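 active = mean inhibition across replicates of 30% or more, whatever share of single replicates reach that level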
Active calls of the source: *; ! = not active in a repeat.

`COC(=O)C1=C(C)N(Cc2ccccc2)C(=NCCN2CCOCC2)N[C@H]1CCc1ccccc1` gave DENV2 CPE rescue 44*, ERp5 inh -9, Rtt109 Vps75 0 and PDI inh 4.
`O=C(NCc1ccc(F)cc1)[C@H]1[C@H](CO)[C@H]2Cn3c(cccc3=O)[C@H]2N1Cc1ccccn1` gave DENV2 CPE rescue 4, ERp5 inh 1 and SIRT5 inh 3.
Cc1ccc(S(=O)(=O)N(C)C[C@H]2OCCCC[C@@H](C)Oc3ccc(NS(=O)(=O)c4cn(C)cn4)cc3C(=O)N([C@@H](C)CO)C[C@@H]2C)cc1 was read as DENV2 CPE rescue -4, ERp5 inh 2 and SIRT5 inh 1.
COCCn1c(=O)[nH]c(=O)c2c1nc(-c1ccc(-c3ccc(Cl)cc3[N+](=O)[O-])o1)n2Cc1ccccc1 was read as DENV2 CPE rescue 0, ERp5 inh 3, SIRT5 inh 2, Rtt109 Vps75 5 and PDI inh 16.
`O=S(=O)(NC[C@@H]1CC[C@H]2[C@H](CN2Cc2cccc(-c3ccccn3)c2)O1)c1ccccc1` gave DENV2 CPE rescue 6, ERp5 inh 0 and SIRT5 inh 18*.
C[C@H]1CN([C@@H](C)CO)C(=O)c2cccc(NC(=O)C3CCCCC3)c2O[C@@H]1CN(C)S(=O)(=O)c1cccs1 was read as DENV2 CPE rescue 0, ERp5 inh 1 and SIRT5 inh 2.
Screening COc1cccc(C#Cc2ccc3c(c2)O[C@@H](CN(C)C(=O)c2ccccn2)[C@@H](C)CN([C@H](C)CO)S3(=O)=O)c1 returned DENV2 CPE rescue inconclusive, ERp5 inh 4, SIRT5 inh 16*! and PDI inh 6.
`O=S(=O)(N[C@H]1CC[C@H](CCn2cc(C3(O)CCCC3)nn2)O[C@@H]1CO)c1ccccc1` gave ERp5 inh -1 and SIRT5 inh -3.
Cc1ccc(S(=O)(=O)Nc2ccc3c(c2)CC(=O)N([C@@H](C)CO)C[C@@H](C)[C@H](CN(C)Cc2ccc(Cl)c(Cl)c2)O3)cc1 was read as DENV2 CPE rescue 19, ERp5 inh -1 and SIRT5 inh 2.
Screening C[C@@H]1CCCCO[C@@H](CN(C)Cc2ccccc2)[C@@H](C)CN([C@@H](C)CO)C(=O)c2cc(NS(=O)(=O)c3ccc(Cl)cc3)ccc2O1 returned DENV2 CPE rescue 3, ERp5 inh 3 and SIRT5 inh 18*.
`C/C=C/c1ccc([C@H]2[C@@H](CO)N(C(=O)CN(C)C)C23CN(C(=O)C2CC2)C3)cc1` gave DENV2 CPE rescue -6, ERp5 inh -4 and SIRT5 inh -3.
C/C=C/c1ccc2c(c1)O[C@@H](CN(C)C(=O)c1cnccn1)[C@H](C)CN([C@@H](C)CO)S2(=O)=O was read as DENV2 CPE rescue 4, ERp5 inh -7 and SIRT5 inh -1.
For O=C(NCC(F)(F)F)C1C(=O)Nc2ccccc2C(=O)N1C1CCCC1 (stereo not given) the results were DENV2 CPE rescue -21, ERp5 inh 3 and SIRT5 inh -2.
For COc1ccc(S(=O)(=O)Nc2ccc3c(c2)C(=O)N([C@@H](C)CO)C[C@H](C)[C@H](CN(C)CC2CC2)O3)cc1 the results were DENV2 CPE rescue 0, ERp5 inh -1, SIRT5 inh 27*!, Rtt109 Vps75 0 and PDI inh -2.
For CO[C@@H]1CN(C)C(=O)c2ccc(NS(=O)(=O)c3ccccc3)cc2OC[C@H](C)N(C)C[C@H]1C the results were DENV2 CPE rescue 25*, ERp5 inh -6 and SIRT5 inh -2.
Screening N#CCC1(O)C(=O)N(Cc2ccccc2)c2ccccc21 (stereo not given) returned DENV2 CPE rescue 0, ERp5 inh -3 and SIRT5 inh 22*.
For O=C(O)CCc1ccc(-c2ccccc2)o1 the results were Rtt109 Vps75 78* and PDI inh 8.
For O=C(CCCN1C(=O)C(=Cc2ccc3c(c2)OCO3)SC1=S)Nc1ccc(C(=O)O)c(O)c1 the results were DENV2 CPE rescue -12, ERp5 inh 0, SIRT5 inh 34* and PDI inh -2.
`Nc1ccccc1O` gave Rtt109 Vps75 -6.
COc1cc(/C=C/c2cccc[n+]2C)ccc1OCC(=O)Nc1cccc(Cl)c1 was read as DENV2 CPE rescue 25*, ERp5 inh 8, SIRT5 inh -1, Rtt109 Vps75 14 and PDI inh 5.
